High-throughput results from PubChem BioAssay.
CYP2C9 activ = activators of human CYP2C9 | activation factor at 5 µM | P11712 | recombinant CYP2C9, luciferin-H conversion, luminescence; active compounds read high; factor 1 = untreated enzyme, 0 = blocked | 96,000 compounds, 1.4% hits;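 active = activation factor of 2 or more for CYP2C9 at a 5 µM dose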
CYP2C9 inh = human CYP2C9 inhibition | CYP2C9 Supersomes, luciferin-H conversion, luminescence | 96,000 compounds, 20% hits | P11712 | inhibition, % at 5 µM;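 active = blocking of liver enzyme CYP2C9 beyond about 50% at 5 µM, limit read from the data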
CYP2C19 inh = inhibitors of human CYP2C19. P33261. CYP2C19 Supersomes, luciferin-H EGE luminescence, 30 min. inhibition, % at 5 µM. 96,000 compounds, 21% hits. AID 778;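 active = CYP2C19 inhibition above a set limit at 5 µM in the primary screen, cut at about 50% in these data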
EphB4 ephrin blk = EphB4-ephrin-B2 interaction antagonism; AID 720; P54760; inhibition, % at 7 µM; EphB4 LBD / TNYL-RAW-Alexa532 peptide, fluorescence polarization; 97,000 compounds, 0.15% hits;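 active = inhibition above the screen-wide mean inhibition plus 3 SD, cut at about 15% in these data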
Target sequence (P54760 whole entry, looked up, the tested form may be a part): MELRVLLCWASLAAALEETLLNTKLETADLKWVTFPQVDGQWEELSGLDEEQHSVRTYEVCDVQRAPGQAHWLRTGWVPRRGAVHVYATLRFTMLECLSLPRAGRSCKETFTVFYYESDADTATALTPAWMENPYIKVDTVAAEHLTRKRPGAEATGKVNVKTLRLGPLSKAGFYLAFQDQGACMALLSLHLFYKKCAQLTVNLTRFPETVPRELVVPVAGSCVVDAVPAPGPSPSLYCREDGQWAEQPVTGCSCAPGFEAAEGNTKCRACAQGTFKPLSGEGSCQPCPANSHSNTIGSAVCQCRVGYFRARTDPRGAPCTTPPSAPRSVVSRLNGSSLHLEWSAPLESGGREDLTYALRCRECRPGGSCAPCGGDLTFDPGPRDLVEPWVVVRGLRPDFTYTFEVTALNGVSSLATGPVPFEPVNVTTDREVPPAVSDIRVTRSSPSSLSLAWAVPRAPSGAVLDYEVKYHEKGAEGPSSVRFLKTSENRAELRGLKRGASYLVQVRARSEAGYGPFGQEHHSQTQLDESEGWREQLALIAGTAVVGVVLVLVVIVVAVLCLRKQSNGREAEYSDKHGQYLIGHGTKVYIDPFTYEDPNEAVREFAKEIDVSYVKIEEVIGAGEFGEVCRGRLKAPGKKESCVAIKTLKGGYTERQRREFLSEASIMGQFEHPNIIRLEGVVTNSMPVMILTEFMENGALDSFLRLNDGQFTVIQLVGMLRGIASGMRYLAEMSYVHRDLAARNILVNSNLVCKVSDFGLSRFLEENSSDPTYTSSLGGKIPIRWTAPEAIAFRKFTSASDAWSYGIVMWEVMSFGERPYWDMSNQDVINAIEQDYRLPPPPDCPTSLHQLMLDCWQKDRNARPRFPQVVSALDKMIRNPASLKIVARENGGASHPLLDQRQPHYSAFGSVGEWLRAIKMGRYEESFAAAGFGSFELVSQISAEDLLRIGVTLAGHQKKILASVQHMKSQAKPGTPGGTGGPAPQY
CYP2C19 activ = increases human CYP2C19 enzyme activity; AID 1025; recombinant CYP2C19, luciferin-H EGE luminescence; active compounds read high; 0 = fully inhibited enzyme, 1 = untreated enzyme; P33261; activation factor at 5 µM; 96,000 tested, under 10 active;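 active = activation factor of at least 2 at 5 µM in the primary screen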
Large screens that a line does not name were inactive. Compounds with a hit are over-represented: about 27% of the library has one in this group of screens.

CC(=O)N1CCN(c2nc(-c3ccco3)c3c(c2C#N)CC(C)(C)SC3)CC1	CYP2C9 inh 77.7
CCCCNC(=O)Cn1c(-c2ccc(OC)cc2)noc1=O	CYP2C19 inh 65.1
Cn1c(=O)[nH]c(=O)c2c1nc(Br)n2CCCc1ccccc1	none
Cn1c2ccccc2c2c(C(=O)NCCCN3CCCC3=O)cn(C3CCCCC3)c(=O)c21	CYP2C9 inh 54.6
COc1cc(Br)cc(CN2CCN(C/C=C/c3ccccc3)CC2)c1O	CYP2C19 inh 60
O=C(NCC1CCCO1)C12CN(Cc3ccccc3)CC1C(c1cccc([N+](=O)[O-])c1)=NO2 (configuration not stated)	none
COc1ccc(-c2cc(C(=O)OC3CCOC3=O)c3ccccc3n2)cc1 (configuration not stated)	CYP2C9 inh 96
COc1ccc(NS(=O)(=O)c2coc(C(N)=O)c2)cc1Cl	none (no result: CYP2C9 activ, CYP2C9 inh, CYP2C19 inh, CYP2C19 activ)
COc1cc(C)c(CNc2cc(C)cc(C)c2)cc1C	none
O=C(CS(=O)(=O)Cc1ccccc1)N1CCN(Cc2ccc3c(c2)OCO3)CC1	none
O=C(NCCCN1CCOCC1)c1ccc(-n2nc(C(F)(F)F)cc2-c2cccs2)cc1	CYP2C9 inh 65
O=C(OCc1nc2ccccc2s1)c1cccc(S(=O)(=O)N2CCOCC2)c1	CYP2C9 inh 64.7, CYP2C19 inh 60.3
Cc1cc(C(=O)CN2C(=O)NC(Cc3c[nH]c4ccccc34)C2=O)c(C)n1C (configuration not stated)	CYP2C19 inh 67
CCOc1ccc(S(=O)(=O)Nc2cc(Sc3ncn[nH]3)c3oc(=O)sc3c2)cc1	CYP2C9 inh 67, CYP2C19 inh 69
CC(=O)OCc1c(C(F)(F)F)nn(C)c1SCc1ccc(Cl)cc1	CYP2C9 inh 62.4, CYP2C19 inh 99.0
CC1=C(C(=O)OC(C)C)C(c2cccs2)n2ncnc2N1 (configuration not stated)	none
O=C(CSc1nnc(Cc2ccccc2)o1)NC1CC2CCC1C2 (configuration not stated)	CYP2C19 inh 52
CC(=O)N1CCCc2cc(S(=O)(=O)NC(C(=O)NC(C)c3ccccc3)C(C)C)ccc21 (configuration not stated)	none
COc1ccc(-c2nnc(SCc3nnc(-c4ccc(Cl)cc4)o3)n2-c2ccccc2)cc1	CYP2C9 inh 54.4
Cc1oc(-c2ccc(Cl)cc2)nc1CSCC(=O)NCCCN1CCOCC1	none
CCC(=O)Nc1ccc(S(=O)(=O)NCCc2ccccc2)cc1	CYP2C19 inh 75
COc1ccc(-n2c(SCC(=O)c3c(N)n(C)c(=O)n(C)c3=O)nc3ccccc32)cc1	none
CCN(C(=O)c1cnc2scc(C)n2c1=O)c1ccccc1C	none (no result: EphB4 ephrin blk)
CCNC(=O)CCC(=O)Nc1cc(Cl)ccc1C	none
O=C(NCc1ccccc1)c1cccnc1N1CCOCC1	none (no result: CYP2C9 activ, CYP2C9 inh, CYP2C19 inh, CYP2C19 activ)
COc1ccc(N=Cc2nc(-c3ccco3)oc2O)cc1	none (no result: CYP2C9 activ, CYP2C9 inh, CYP2C19 inh, CYP2C19 activ)
Cc1ccc2cc(CN(CC3CCCO3)C(=O)NC3CCCCC3)c(=O)[nH]c2c1C (configuration not stated)	none (no result: EphB4 ephrin blk)
O=C(/C=C/c1c(Cl)cccc1Cl)Nc1ccncc1	CYP2C9 inh 93, CYP2C19 inh 94
O=c1cnn(-c2ccccc2)c(-c2ccccc2)c1	none
COC(=O)COn1c(-n2nc(C)cc2C)nc2ccccc2c1=O	none
COc1cc(CCC(=O)OCC(=O)Nc2ncc(Cl)cc2Cl)cc(OC)c1OC	none
COc1ccc(OC)c(-c2[nH]nc3c2C(c2ccco2)C(C#N)=C(N)O3)c1 (configuration not stated)	CYP2C19 inh 80.4
Cc1cc(C)c(S(=O)(=O)N2CCN=C2c2ccccc2)cc1C	CYP2C19 inh 60
CCN(CC)c1ccc(-c2nc3cnccn3c2NC2CCCC2)cc1	CYP2C9 inh 98, CYP2C19 inh 94
O=C(COC(=O)c1cccs1)NCCN1C(=O)CSC1=O	CYP2C19 inh 63
CC1(C)CC(c2csc(N)n2)CCO1 (configuration not stated)	none
CCn1c(Cn2nnc(-c3ccccc3)n2)nnc1SCC(=O)Nc1cccc(C(C)=O)c1	CYP2C19 inh 70
O=C(c1ccc(Cl)cc1)C1CCN(C(=O)C2CC2)CC1	CYP2C19 inh 82.7
CCS(=O)(=O)N1CCC(C(=O)NCc2cccc(OC)c2)CC1	none
CCOC(=O)N1CCC(NC(=O)c2cnn3c(C(F)(F)F)cc(-c4cccc(OC)c4)nc23)CC1	CYP2C9 inh 58, CYP2C19 inh 61 (no result: EphB4 ephrin blk)
NC1=NC2(CCN(Cc3ccccc3)CC2)n2c(nc3ccccc32)N1	CYP2C9 inh 57.2
Cc1ccccc1Cn1nc(C)c(NC(=O)c2cc3nc(-c4ccco4)cc(C(F)(F)F)n3n2)c1C	none
O=C(NCC(c1ccco1)N1CCCC1)c1ccccc1F (configuration not stated)	none
